The results in this text go back to PubChem BioAssay.

Values without a mark were called inactive.

The test in a line: small-molecule microarray binders of probe aXIP, primary screen, biochemical, NeuroSMM set, 635/667 nm fluorescence (AID 1119).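 Further: probe is the protein aXip251-270 applied at 1 µg/mL to compound-printed slides; binding of probe to printed compounds measured as 667 nm fluorescence plus signal to noise.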 Particulars: higher = more signal, called active from +8 up or from −8 down.
Consider `C=CCNC(=O)[C@H]1[C@@H]2C(=O)O[C@@H](c3ccccc3)[C@@H](c3ccccc3)N2[C@@H](c2ccc(O)cc2)[C@]12C(=O)Nc1ccc(C#CC3=CCCCC3)cc12`, for which the composite Z-score is -0.121.

For the compound `COC(=O)[C@@]1(Cc2ccccc2)[C@H]2c3cc(C(=O)N4CCCC4)n(Cc4ccc(C(F)(F)F)nc4)c3C[C@H]2CN1C(=O)c1ccccc1`, the composite Z-score was -0.296.

`O=C1OCCC/C=C\[C@H]2OC34C=CCN(Cc5ccccc5)C(=O)[C@H]3N(CCCCCO)C(=O)[C@@H]4C12` (stereo not given in full): the composite Z-score was -0.615.

As to `CN(C)CCCNC(=O)[C@@]1(Cc2ccccc2I)c2ccccc2C(=O)N(Cc2ccccc2)[C@H]1c1ccc(CO)cc1`, the composite Z-score was -0.307.

For `COC(=O)c1c(CC[C@@H](CO)NC(=O)N[C@@H](Cc2ccccc2)Cn2cc(-c3cncn3C)nn2)oc(C(C)=O)c1C(=O)OC`, the composite Z-score is 0.047.

Regarding `CC(c1ccccc1)C(O)C1C=CC2C(=O)N(c3ccccc3)C(=O)C2N1Nc1ccc(C#N)cc1` (stereo not given), the composite Z-score was -0.105.

Take `CC(=O)c1ccc(C(O)C2C=CC3C(=O)N(C)C(=O)C3N2NC(=O)OC(C)(C)C)cc1` (stereo not given): the composite Z-score was -0.331.

As for `C=CCC(OC(C)=O)[C@@H]1[C@@H](N(Cc2ccc(-c3ccccc3)cc2)C(=O)c2cccc3ccccc23)c2cc(OCCCO)ccc2N1C(=O)c1ccc2ccccc2c1` (stereo not given in full), the composite Z-score was -0.124.

As to `COC(=O)[C@@H]1N=C(c2ccc(OCCCO)cc2)O[C@@H]1c1ccccc1CN=[N+]=[N-]`, the composite Z-score is 0.443.

As to `CCOC(=O)C1=CC[C@@H](c2ccccc2)N(S(=O)(=O)c2ccc(C)cc2)[C@H]1C#N`, the composite Z-score was 0.718.
